High-throughput results (PubChem)
This is a sample that favours compounds with a hit; in the whole collection about 1.4% have one here.
GLD-1 TGE inh – GLD-1/TGE RNA complex disruptors, primary screen, biochemical, fluorescence polarization | AID 2280, 2010 | purified GLD-1 + fluorescein TGE RNA | actives 0.44% (n = 320,000) | Female germline-specific tumor suppressor gld-1 (Caenorhabditis elegans), Q17339 | inhibition, % at 5.96 µM;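 active = percent inhibition above a per-plate cutoff, the plate mean of test compounds plus 3 SD, cut at about 30% in these data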
MEX-5 binding – MEX-5 zinc finger RNA-binding disruptors – biochemical, C. elegans, fluorescence polarization, MLPCN library, primary screen | Zinc finger protein mex-5 (Caenorhabditis elegans), Q9XUB2 | MEX-5/FITC-TCR2 RNA binding; stronger effect = lower value | activity score (negative = inhibition of binding), % at 10 µM | actives 0.38% (n = 300,000);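 active = inhibition past about -25% in most replicates, and total fluorescence under double the plate's negative control median, limit read from the data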
eLon inh – inhibitors of E. coli Lon protease, primary screen, biochemical, fluorescence polarization | purified E. coli Lon protease | inhibition, % at 7.94 µM | actives 0.42% (n = 360,000) | AID 602123, 2011; in the data active = inhibition above about 13%, passing the limit was not always enough
BCLXL inh – inhibitors of human Bcl-xL, primary screen, biochemical, fluorescence polarization, HTS; Bcl-2-like protein 1 (Homo sapiens), Q07817; GST-Bcl-xL / FITC-Bim BH3 peptide fluorescence polarization; inhibition, % at 10.9 µM; actives 0.7% (n = 320,000);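 active = inhibition above the mean of all tested compounds plus 3 SD, cutoff set per campaign, cut at about 30% in these data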;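 also: inhibitors lower millipolarization by displacing the labeled peptide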
Target sequence (Q07817 whole entry, looked up): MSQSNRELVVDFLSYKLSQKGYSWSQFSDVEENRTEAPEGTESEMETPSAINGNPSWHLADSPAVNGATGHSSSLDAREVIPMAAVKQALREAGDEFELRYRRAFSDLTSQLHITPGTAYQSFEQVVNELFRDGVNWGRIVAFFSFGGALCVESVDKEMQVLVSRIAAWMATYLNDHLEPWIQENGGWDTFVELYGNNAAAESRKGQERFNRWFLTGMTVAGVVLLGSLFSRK
MCL1-BIM inh – inhibitors of MCL1 binding to BIM-BH3, primary screen, biochemical, fluorescence polarization; Induced myeloid leukemia cell differentiation protein Mcl-1 (Homo sapiens), Q07820; GST-MCL1 / FITC-Bim-BH3 fluorescence polarization; inhibition, % at 10.9 µM; actives 0.68% (n = 320,000);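 active = inhibition above the mean inhibition of all tested compounds plus 3 SD, set per campaign, cut at about 40% in these data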;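 also: higher means more loss of mP so more displacement of Bim peptide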
EBV gp42 block – Epstein-Barr virus gp42 inhibitors, primary screen, biochemical, uHTS, fluorescence polarization. Glycoprotein 42 (Epstein-Barr virus (strain AG876)), Q1HVG2. Fluorescence polarization binding assay, mP read-out. inhibition, % (tested at 21.74 µM). actives 0.42% (n = 220,000). AID 1085, 2008; in the data active = inhibition above about 50%
Target sequence (Q1HVG2 whole entry, looked up): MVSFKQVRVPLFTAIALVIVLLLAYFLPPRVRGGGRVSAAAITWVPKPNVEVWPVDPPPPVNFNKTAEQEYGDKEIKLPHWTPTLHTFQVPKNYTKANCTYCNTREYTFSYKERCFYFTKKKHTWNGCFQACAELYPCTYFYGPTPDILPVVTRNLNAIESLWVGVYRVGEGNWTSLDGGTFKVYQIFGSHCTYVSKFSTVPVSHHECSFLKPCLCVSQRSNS
Hits are given with their value; – = inactive; · = not tested or not shown; + = active, no number.

SMILES | GLD-1 TGE inh | MEX-5 binding | eLon inh | BCLXL inh | MCL1-BIM inh | EBV gp42 block
COC1(OC)N=C(N)C2(C#N)C(c3ccc(F)cc3)C12C#N (stereo not given) | – | – | – | – | – | –
COc1ccc(N(CC(=O)NCc2ccco2)C(=O)CCC(=O)Nc2ccccn2)cc1 | · | – | – | · | · | ·
COC(OC)c1ccnc(-c2ccc(OC(=O)c3cccs3)cc2)n1 | – | – | – | – | – | 59
Nc1ncnc(NNC(=O)CNC(=O)c2c(F)cccc2Cl)c1[N+](=O)[O-] | – | -66 | – | – | – | –
Cc1ccc(N2CCN(S(=O)(=O)N3CCOCC3)CC2)cc1C | – | – | – | – | – | –
C(=N\N1CCOCC1)/c1nc(-c2ccccc2)n2ccccc12 | – | – | – | – | – | 61.8
CNC(=O)CSc1nc2nn(-c3ccccc3)c(=O)c-2c2n1CCCCC2 | – | – | – | – | – | –
CCCCNC(=S)N(C)/N=C/c1sc(N2CCCCC2)nc1-c1cccs1 | – | – | · | 39.1 | – | –
COc1ccc(-c2nnc(-c3cc4c(ccc5ccccc54)oc3=O)o2)cc1 | – | -42 | – | – | – | 51
O=C(/C(=C(\[O-])c1ccccc1)[n+]1ccc2ccccc2c1)c1ccc(Cl)cc1 | – | – | – | – | – | 67
O=C1NC(=O)/C(=C/c2ccc(-c3cc(C(=O)O)ccc3Cl)o2)S1 | – | – | – | – | 42.3 | ·
CC(C)(C)c1ccc(C2C(C(=O)c3ccco3)=C(O)C(=O)N2CC2CCCO2)cc1 (stereo not given) | – | – | – | – | – | ·
CN(Cc1ccon1)C(=O)CC1C(=O)NCCN1Cc1ccc(Cl)c(F)c1 (stereo not given) | – | – | – | 36.4 | – | ·
Cn1c(=O)c2[nH]c(N=NNc3ccccc3F)nc2n(C)c1=O | – | -34 | – | – | – | –
Cc1nnc(N2C(=O)C(O)=C(C(=O)c3ccco3)C2c2ccc(C(C)C)cc2)s1 (stereo not given) | 40.4 | -26.6 | – | 40.0 | – | 72.1
CCOC(=O)N1CCC(Nc2nc3ccccc3nc2NS(=O)(=O)c2ccc(Cl)cc2)CC1 | – | – | – | – | – | 53.5
O=C(Nc1cc2c3c(c1)CC(=O)N3CCC2)c1ccccc1Br | – | – | – | – | – | ·
CN(C)CCCNc1cc(O)c2ncccc2c1 | 33 | · | – | · | · | ·
O=C(CN1C(=O)NC(Cc2ccccc2)C1=O)Nc1ccccc1OC(F)F (stereo not given) | – | – | – | – | – | ·
CCOC(=O)[C@H]1[C@H]2COc3ccc(C)cc3[C@@H]2N2C(=O)[C@@H](C)NC(=O)[C@@]12C | – | · | – | – | – | ·
CCOC(=O)/C(C#N)=C/c1cc2cc(C)c(C)cc2nc1Cl | – | – | – | – | – | –
CN(C)c1ccc(-c2cc(NC=O)c3ncc(-c4ccc(F)c(Cl)c4)n3c2)cc1 | · | · | – | · | · | ·
COc1ccc(/C=C(\C#N)C(=O)OCC(=O)NCc2ccccc2)cc1 | – | – | – | – | – | –
C=CCOC(=O)C(=O)/C=C/c1coc2ccccc2c1=O | 63.4 | – | – | 51.5 | 46.5 | –
COc1cccc(Nc2ncccc2C(=O)NCc2ccccc2)c1 | · | · | – | · | · | 68
SMILES | GLD-1 TGE inh | MEX-5 binding | eLon inh | BCLXL inh | MCL1-BIM inh | EBV gp42 block
Cc1cc(=O)cc(C)n1-c1ccc(Br)cc1 | 88 | – | – | – | – | –
Cc1ccccc1CNC(=O)c1csc([C@H]2C[C@H](O)[C@@H](CO)O2)n1 | · | · | – | · | · | ·
COc1ccc(OC)c(CN2CCSCC2)c1 | · | – | – | · | · | ·
Oc1cc(NCc2ccc(F)cc2)cc2cccnc12 | – | · | – | · | · | ·
Cn1c(-c2ccc([N+](=O)[O-])cc2)nc2ccccc21 | – | – | – | – | – | –
COc1ccc(OC)c(NS(=O)(=O)c2cc3c4c(c2)CCN4C(=O)CC3)c1 | · | – | – | · | · | ·
COC(=O)CCC(=O)OC1(C)C(=O)C=C2C=C(C3CC3)N(Cc3ccc4c(c3)OCO4)C=C2C1=O (stereo not given) | – | – | – | – | – | –
COc1cc([N+](=O)[O-])cc(/C=N/NC(=O)CC#N)c1O | · | -32 | · | · | · | –
CCOC(=O)C1=C(c2ccccc2)N=c2s/c(=C\c3cc(OC)c(OC)c(OC)c3)c(=O)n2C1c1cccs1 (stereo not given) | – | – | – | 35.2 | – | –
C=C(CCC(=O)c1ccccc1)C(=O)c1ccccc1 | – | – | – | 85 | – | –
COC(=O)C1(CCSC)NC(c2ccccc2F)C2C(=O)N(c3ccc4c(c3)OCCO4)C(=O)C21 (stereo not given) | – | – | – | – | – | –
CN(C)c1ccc(/C=C/c2nc3ccccc3c(=O)[nH]2)cc1 | – | -33 | – | – | – | ·
COc1cccc(-c2cc(C(=O)NCC3CCCO3)on2)c1 (stereo not given) | – | – | – | – | – | ·
Cc1ccc(NC(=O)CN2C(=O)S/C(=C/c3ccc(O)c([N+](=O)[O-])c3)C2=O)cc1C | · | · | – | · | · | 65
Cc1occc1-c1nnc(SCC(=O)c2c[nH]c3ccccc23)n1C | – | · | – | – | – | 144.0
Cc1ccc(Cl)cc1NC(=O)c1ccccc1OCC(=O)Nc1ccc(Cl)cc1 | – | – | – | – | – | –
COc1cccc(/C=C2\SC(=S)N(CCCC(=O)NC3=NCCS3)C2=O)c1 | – | -34 | – | – | – | ·
COc1cc2ccc(NC(C)=O)cc2cc1OC | · | · | – | · | · | ·
O=C(/C=C/c1ccc(O)c(O)c1)OC1C(O)CC(OC(=O)/C=C/c2ccc(O)c(O)c2)(C(=O)O)CC1O (stereo not given) | – | -32 | – | – | – | –
COc1cc2ccnc(Cc3cccc(OC)c3OC)c2cc1OC | – | – | – | – | – | –
CCN(CCCCN1C(=O)c2ccccc2C1=O)c1ccc2c(c1)C(=O)N(C)C2=O | – | – | – | 38 | 49 | –
Cc1cc(N=Cc2c(O)n(-c3ccc4c(c3)OCO4)c(=O)c3ccccc23)ccn1 | – | -30.7 | – | – | – | –
